In PubChem BioAssay AID686971 (National Center for Advancing Translational Sciences (NCATS), 2013):
The campaign covered roughly 360,000 compounds. About 7,500 (2.1%) were called active. Entries that show only a call come without a potency. Inconclusive results (about 8%) are left out. Calls come from the whole dose curve; as a rule, active = well fitted cell-killing curve with a large enough effect; inconclusive = small, poorly fitted or top-dose-only effect, or effect the other way, or another doubt; inactive = no such curve, though single readings can be large or run the other way. For the sample, actives were picked, then their nearest neighbours and some compounds at random. Some compounds were tested as several samples or in several runs, with calls that do not always agree.

Assay: qHTS for induction of synthetic lethality in tumor cells producing 2HG: qHTS for the HT-1080-IDH1KD cell line
Conditions: HT-1080 IDH1 knockdown viability, ATP luminescence, 48 h; series mostly up to 46.1 µM
Method in brief: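 Luminescent ATP read-out (CellTiter-Glo, 10 min at room temperature) after 48 h compound exposure at 37 °C gave viability of IDH1-knockdown HT-1080 cells. Activity was normalised to DMSO and cell-free wells, then fitted as concentration-response curves.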
Potency is the fitted concentration of half-maximal effect.

| Structure (SMILES) | Potency |
| --- | --- |
| CCc1nc2c(OCC(N)=O)cccn2c1N(C)C(=O)c1ccc(OC)cc1 | inactive |
| O=S(=O)([N-]c1nc2ccccc2nc1-[n+]1ccc(Cc2ccccc2)cc1)c1ccc(Br)s1 | 20.6 µM (active) |
| COc1cc2ccccc2cc1C(=O)N1CCOCC1 | inactive |
| COc1ccc(C(O)c2nc(-c3ccc(OC)nc3)cs2)cc1 (stereo not given) | inactive |
| COc1ccc(CN2C[C@H]3CON(C)[C@H]3C[C@H]2c2ccc(-c3cccc(F)c3)cc2)cc1 | inactive |
| COC(=O)c1ccccc1NS(=O)(=O)c1ccc2[nH]c(=O)[nH]c2c1 | inactive |
| CCC(C)CN1C(=O)CN(S(C)(=O)=O)CC1(C)C(=O)Nc1ccc2c(c1)OCCO2 (stereo not given) | inactive |
| Cc1cccc(CN2CCN(C3CN(Cc4ccccc4)S(=O)(=O)C3)CC2)c1 (stereo not given) | inactive |
| CCOc1cc(/C=C(\C#N)c2nc(-c3cccs3)c(NC(C)=O)s2)ccc1O | 2.91 µM (active) |
| CC1(C(=O)O)CCCN(C(=O)/C=C/c2ccccc2)C1 (stereo not given) | inactive |
| CCOc1c(OC)cc(C2C(C#N)=C(N)Oc3n[nH]c(-c4ccncc4)c32)cc1OC (stereo not given) | inactive |
| CCC1(CC)Cc2ccccc2-c2nc(CCl)[nH]c(=O)c21 | inactive |
| COc1ccccc1-n1nnnc1S(=O)(=O)Cc1ccc(Cl)cc1 | 16.4 µM (active) |
| NC(CSC(c1ccccc1)(c1ccccc1)c1ccc(-c2ccccc2)cc1)C(=O)O (stereo not given) | inactive |
| CC(C)Nc1nc(NCCOc2ccccc2Cl)c2sccc2n1 | 16.4 µM (active) |
| O=C(COc1cccc(Cl)c1)NCc1ccccc1 | inactive |
| O=C(OC1CC2CC1[C@H]1CCCCN1C2=O)N1CCOCC1 (stereo not given in full) | inactive |
| COc1ccc(-c2c(C)cc3oc(=O)cc(-c4ccccc4)c3c2C)cc1F | inactive |
| CCc1nc2ccc(C(=O)N(C)Cc3ccco3)cn2c1N(C)C(=O)Cc1ccccc1 | inactive |
| COCCOC(=O)c1[nH]c2c(c1C)C(=O)CC(c1ccc(OC)cc1)C2 (stereo not given) | inactive |
| CS(=O)(=O)c1cccc(-c2ccc3nncn3c2)c1 | inactive |
| COc1ccc(/C=C/C(=O)Nc2ccc(C34CC5CC(CC(O)(C5)C3)C4)cc2)cc1OC | 2.59 µM (active) |
| O=C(N/N=C/c1ccccc1O)/C(=C/c1ccccc1)CCO | 3.26 µM (active) |
| O=C(CCN1CCCCC1)Nc1ccc(F)c(F)c1 | inactive |
| O=C(Nc1ccc2c(c1)OCCO2)C(C1CC1)N1CCC(Cc2ccccc2)CC1 (stereo not given) | inactive |

| Structure (SMILES) | Potency |
| --- | --- |
| COc1ccc2nc(-c3ccccn3)ccc2c1 | inactive |
| CC1(C(=O)Nc2ccc3c(c2)OCCO3)CSCC(=O)N1CCOc1ccccc1 (stereo not given) | inactive |
| O=C(Nc1ccc(OCCO)cc1)c1csc([C@H]2C[C@H](O)[C@@H](CO)O2)n1 | inactive |
| CC(C)C[C@H](NC(=O)Nc1cccc(C(F)(F)F)c1)C(=O)O | inactive |
| CC(C)(C)CC(=O)Nc1nnc(SCC(=O)NCc2cccs2)s1 | inactive |
| CCc1nc(C)cn1S(=O)(=O)c1cc([N+](=O)[O-])ccc1Cl | 3.26 µM (active) |
| CCOC(=O)Cc1ncccc1C(=O)Nc1ccc(OC)cc1 | inactive |
| Cc1ccc(NNC(=O)c2cccs2)cc1Cl | 5.8 µM (active) |
| C[C@H]1CN([C@@H](C)CO)C(=O)c2cc(Br)cnc2O[C@H]1CN(C)S(=O)(=O)c1cccs1 | inactive |
| O=C(Nc1cccc(-c2cscn2)c1)C1CCN(Cc2ccsc2)CC1 | inactive |
| CC1(C)C2CCC1(C)C(OC(=O)c1ccc(O)cc1)C2 (stereo not given) | inactive |
| C[C@@H]1Cn2cnc(C(=O)Nc3ccc(CNC(=O)OC(C)(C)C)cc3)c2C(=O)N1 | inactive |
| COc1ccc(OC)c(S(=O)(=O)n2c([N+](=O)[O-])cnc2C)c1 | inactive |
| Cc1ccc(-c2csc(-c3c[nH]c4ccccc34)n2)cc1 | inactive |
| C[C@@H]1CN([C@@H](C)CO)C(=O)c2cc(Br)cnc2O[C@H]1CN(C)Cc1ccc(-c2ccccc2)cc1 | inactive |
| CCCCN1C(=O)C(CC(=O)NCc2cccs2)CC(C(=O)N2CCOCC2)=C1C (stereo not given) | inactive |
| CC(=O)Nc1cccc(-c2cc3nc(NCc4cccnc4)n(C)c(=O)c3s2)c1 | inactive |
| CCCC(=O)N1CCC1(C)C(=O)NS(=O)(=O)c1ccc(Cl)cc1 (stereo not given) | inactive |
| CC(=O)Oc1ccc2c(c1)C(=O)c1ccccc1C2=O | inactive |
| CCN(CC)C(=O)C1=C(C)N(Cc2ccc(OC)cc2)C(=O)C(CC(=O)NCCCCc2ccccc2)C1 (stereo not given) | inactive |
| COc1ccc(NC(=O)c2nc(-n3nc(C)cc3C)ccc2Cl)cc1Cl | inactive |
| CS(=O)(=O)/C(C#N)=C/c1cccn1S(=O)(=O)c1ccc([N+](=O)[O-])cc1 | inactive |
| Cc1oc2c(F)c(F)c(F)c(F)c2c1S(=O)(=O)Nc1cccc(C(F)(F)F)c1 | 18.4 µM (active) |
| CCc1ccccc1NC(=O)CN1CCN(C(=O)c2cc(C3CC3)nn2-c2ccccc2)CC1 | inactive |
| O=C1OCCOC2CCCc3oc(-c4ccccc4)c1c32 (stereo not given) | inactive |

| Structure (SMILES) | Potency |
| --- | --- |
| Cc1ccc(-c2csc(NC3OC(=O)c4ccccc43)n2)cc1 (stereo not given) | 11.6 µM (active) |
| COc1ccc(CS(=O)/C(Cl)=C(/Cl)C(=O)Nc2ccc(OC)nc2)cc1 (stereo not given) | 18.4 µM (active) |
| O=C(NCc1ccc(F)cc1)c1cc(C2CCCCN2C(=O)C2CCCCC2)on1 (stereo not given) | inactive |
| COc1ccc(/C=N/Nc2cc(N3CCOCC3)nc(C)n2)c(OC)c1 | inactive |
| CC(=O)Nc1ccc(Nc2c3ccccc3nc3ccccc23)cc1 | 14.6 µM (active) |
| COc1cccc(CNc2nc(NCc3ccccc3OC)nc3ccsc23)c1 | 23.1 µM (active) |
| Cc1ccc(N(Cc2cc3ccccc3[nH]c2=O)C(=O)c2cccs2)cc1 | inactive |
| CC1(C(=O)NS(=O)(=O)c2ccccc2)CCN1C(=O)C1CCCCC1 (stereo not given) | inactive |
| O=C(CSc1ccccc1)Nc1nnc(/C=C/c2ccccc2)s1 | 18.4 µM (active) |
| COc1ccc(-c2cc3c(c4c2ccn4C)C2CCC3C2)cn1 (stereo not given) | inactive |
| CN1CCN(c2ccc3c(c2)OC[C@H](Cc2ccccc2)NS3(=O)=O)CC1 | inactive |
| Cc1ccc2nc(-c3ccncc3)cc(C(=O)Nc3ccc4c(c3)OCCO4)c2c1 | 9.2 µM (active) |
| CCCCC(=O)N(C)c1c(CC)nc2c(OCc3ccc(S(C)(=O)=O)cc3)cccn12 | inactive |
| O=C(NCc1ccc(F)cc1F)[C@@H]1CCCN1C(=O)[C@@H]1CCCN1C(=O)c1cccc(Cl)c1 | inactive |
| O=C(NNC(=O)c1ccc(Cl)cc1Cl)c1cccs1 | inactive |
| COc1cc(-c2nnc(NC(=O)CS(=O)(=O)c3ccc(Cl)cc3)o2)cc(OC)c1OC | inactive |
| C[C@H](CO)N1C[C@H](C)[C@@H](CN(C)C(=O)c2cnccn2)Oc2ncc(Br)cc2C1=O | inactive |
| O=C(NCc1ccccc1)C1c2ccccc2OCC(=O)N1CCCN1CCOCC1 (stereo not given) | inactive |
| CSc1ncc(Sc2ccccc2)c(C(=O)O)n1 | inactive |
| CN1OC[C@@H]2CN(S(=O)(=O)c3cccc4ccccc34)[C@H](c3ccc(N4CCCCC4)cc3)C[C@@H]21 | inactive |
| Cc1ccc(C)c(NC(=O)CCC(=O)NNC(=O)c2cccs2)c1 | inactive |
| C=CCOc1ccccc1/C=N/NC(=O)Cc1ccccc1 | inactive |
| OC(COc1ccc(Br)cc1)CN1CCCC1 (stereo not given) | inactive |
| CC1C(=O)N(Cc2cn(CC3CCCCC3)nn2)CCS(=O)(=O)N1Cc1ccc(-c2cccc(N(C)C)c2)cc1 (stereo not given) | inactive |
| COc1ccc(C(C[N+](=O)[O-])n2nc(C)cc2C)cc1 (stereo not given) | 14.6 µM (active) |

| Structure (SMILES) | Potency |
| --- | --- |
| CCOc1ccc(S(=O)(=O)NCCC(=O)NNC(=O)c2ccc(F)cc2)cc1 | inactive |
| N#Cc1cccc(NC(=O)COC(=O)c2ccccc2C(=O)c2ccc(Cl)c([N+](=O)[O-])c2)c1 | 5.17 µM (active) |
| COc1cccc(NC(=O)C2(C)CCN2Cc2ccccc2Cl)c1 (stereo not given) | inactive |
| Cc1ccc(S(=O)(=O)N2CC3C(=O)C[C@@H](c4ccccc4Cl)N(S(=O)(=O)c4ccc(C)cc4)C3CC2c2ccccc2)cc1 (stereo not given in full) | inactive |
| COc1ccc(C)c(Cn2c(-c3nonc3N)nc3ccccc32)c1 | 5.17 µM (active) |
| CC(C)NC(=O)C1(C)CCCCN1Cc1cccc(C(F)(F)F)c1 (stereo not given) | inactive |
| Cc1ccc2nc(-c3ccccn3)cc(C(=O)Nc3ccc4c(c3)OCO4)c2c1 | inactive |
| CCCc1ccc(S(=O)(=O)N2CCN(C(=O)c3cc(C)on3)CC2)cc1 | inactive |
| CC(=O)NC1=NN(C(C)=O)C(C)(CCS(=O)(=O)c2ccc(Cl)c(Cl)c2)S1 (stereo not given) | inactive |
| COc1ccc(/C=N/NC(=O)c2ccccc2)cc1OS(=O)(=O)c1ccccc1 | 20.6 µM (active) |
| CC1(C(=O)NS(=O)(=O)c2ccccc2Cl)CCN1C(=O)c1cccc(F)c1 (stereo not given) | inactive |
| CN(Cc1ccccc1)C(=O)CCC1CCN(C(=O)c2ccco2)CC1 | inactive |
| CCC(C(=O)OCC(=O)Nc1ccc(C(=O)Nc2ccc(OC)cc2)cc1)c1ccccc1 (stereo not given) | 25.9 µM (active) |
| O=c1ccc2c(-c3ccccc3S(=O)(=O)O)c3ccc(O)c(O)c3oc-2c1O | 14.6 µM (active) |
| CC(=O)c1nn(-c2ccccc2)c(=Nc2ccccc2)cc1C | inactive |
| CCc1ccc(C2C(C#N)=C(N)Oc3n[nH]c(CC(=O)OC)c32)cc1 (stereo not given) | inactive |
| Cc1cc(N)n2nc(-c3ccc(C(C)(C)C)cc3)cc2n1 | 20.6 µM (active) |
| CCOC(=O)C(C(=O)OCC)C(C#N)c1ccccc1 (stereo not given) | inactive |
| Nc1nc2c(ncn2[C@@H]2O[C@H](CNCc3ccc(OCCCN4CCOCC4)cc3)[C@@H](O)[C@H]2O)c(=O)[nH]1 | inactive |
| Cc1nn(C)c(C)c1NS(=O)(=O)c1ccc(OC(F)(F)F)cc1 | inactive |
| Cc1ccnc(SC2CC(=O)N(c3ccccc3)C2=O)n1 (stereo not given) | inactive |
| COc1cccc(C(O)c2nc(-c3ccc(C)c(C)c3)cs2)c1 (stereo not given) | inactive |
| COc1cc(NC(=O)C2=C(C)OCCS2)c(Cl)cc1C(=O)NCCCN1CCCC(C)C1 (stereo not given) | inactive |
| CCCCCc1c(C)nc(N2CCN(Cc3ccc4c(c3)OCO4)CC2)[nH]c1=O | inactive |
| Cc1cc(C(C)(C)C)cc(C)c1N | inactive |
